Screening data from PubChem.
CYP2C9 inhib: blocks human cytochrome P450 2C9. P11712. CYP2C9 Supersomes, luciferin-H conversion, luminescence. inhibition, % at 5 µM. 20% of 96,000 active;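 active = blocking of liver enzyme CYP2C9 beyond about 50% at 5 µM, limit read from the data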
CYP2C9 activ: increases human cytochrome P450 2C9 activity; recombinant CYP2C9, luciferin-H conversion, luminescence; stronger effect = higher value; factor 1 = untreated enzyme, 0 = blocked; activation factor at 5 µM; P11712; 1.4% of 96,000 active;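 active = activation factor of 2 or more for CYP2C9 at a 5 µM dose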;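 also: 0 = sulfaphenazole-blocked wells and 1 = vehicle-only wells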
CYP2C19 act: activators of human cytochrome P450 2C19; activation factor at 5 µM; P33261; recombinant CYP2C19, luciferin-H EGE luminescence; stronger effect = higher value; 0 = fully inhibited enzyme, 1 = untreated enzyme; AID 1025; 96,000 tested, under 10 active;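 active = activation factor of at least 2 at 5 µM in the primary screen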;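 also: 0 = wells with 2.5 mM tranylcypromine and 1 = vehicle-only wells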
Target sequence (P33261 whole entry, looked up): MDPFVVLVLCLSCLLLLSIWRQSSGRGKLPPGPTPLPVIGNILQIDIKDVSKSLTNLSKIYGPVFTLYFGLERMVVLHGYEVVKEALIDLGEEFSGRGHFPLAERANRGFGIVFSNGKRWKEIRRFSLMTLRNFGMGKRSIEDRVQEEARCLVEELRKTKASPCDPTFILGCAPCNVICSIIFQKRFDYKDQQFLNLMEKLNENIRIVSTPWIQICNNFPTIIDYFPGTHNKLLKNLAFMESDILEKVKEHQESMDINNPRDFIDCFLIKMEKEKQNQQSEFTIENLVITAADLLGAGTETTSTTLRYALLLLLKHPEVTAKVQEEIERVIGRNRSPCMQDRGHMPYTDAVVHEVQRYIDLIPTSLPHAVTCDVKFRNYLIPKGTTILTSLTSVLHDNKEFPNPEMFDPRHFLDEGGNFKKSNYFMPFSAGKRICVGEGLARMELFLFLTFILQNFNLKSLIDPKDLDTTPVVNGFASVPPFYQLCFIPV
PostGolgi yeast: growth inhibition of a yeast mutant, post-Golgi transport screen; inhibition, % at 10 µM; 0.9% of 98,000 active; post-Golgi transport phenotypic cell assay; AID 739;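 also: yeast cells grown in 1536-well plates; yeast grown about 18 h at 30C before absorbance read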
PostGolgi ctrl: inhibits growth of the yeast control strain; AID 738; inhibition, % at 10 µM; efflux-deficient yeast background strain, growth absorbance A615, 16 h; 5% of 98,000 active
CYP2C19 inhib: blocks human cytochrome P450 2C19; P33261; CYP2C19 Supersomes, luciferin-H EGE luminescence, 30 min; inhibition, % at 5 µM; 21% of 96,000 active;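 active = CYP2C19 inhibition above a set limit at 5 µM in the primary screen, cut at about 50% in these data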;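 also: plate controls were negative control wells for no effect and 2.5 mM tranylcypromine positive control for full effect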
Numbers without * were called inactive; / = no result shown. In the library only some 32% were active in any assay of this set; here they are far more common. Rule as the data show it, unless noted: active = inhibition above about 30%; inactive = the rest.

SMILES | CYP2C9 inhib | CYP2C9 activ | CYP2C19 act | PostGolgi yeast | PostGolgi ctrl | CYP2C19 inhib
CCc1ccc(NC(=O)N(C2CCCCC2)C(C)c2cccnc2)cc1 (centres undefined) | 16 | 0.8 | 0.8 | 107* | 95* | 17
CC(C)c1ccc(NC2(C#N)C(=O)Nc3ccccc32)cc1 (centres undefined) | -75 | 1.7 | 0.7 | -7 | 7 | 34
COc1cccc(-c2nn(C)c3sc(C(=O)N4CCN(c5ccccn5)CC4)cc23)c1 | 80* | 0.2 | 0.6 | 11 | 16 | 42
O=C(c1cc(N2CCCCC2)nc2ccccc12)N1CCOCC1 | 9 | 0.9 | 1 | 3 | 0 | 0
Cc1c(C(=O)OC2CCCC2)[nH]c2c1C(=O)CC(c1ccco1)C2 (centres undefined) | 52* | 0.5 | 0.8 | -3 | -1 | 22
CCOC(=O)c1ccc(N2C(=O)c3n[nH]c(C)c3C2c2ccc(OC)c(OC)c2)cc1 (centres undefined) | 78* | 0.2 | 0.2 | -6 | 5 | 82*
O=S(=O)(c1cnc[nH]1)N1CCCCCC1 | 23 | 0.8 | 1 | 3 | 2 | -1
O=C(CSc1nnc(-c2ccncc2)n1C1CCCCC1)Nc1cccc(O)c1 | 46 | 0.5 | 0.5 | -1 | -8 | 45
CC(=O)c1ccc(NC(=O)C2CCN(S(=O)(=O)c3cccc4cccnc34)CC2)cc1 | -86 | 1.9 | 1 | 0 | 25 | 4
CC1CCC2(CC1)Nc1ccccc1C(=O)N2c1ccccc1 (centres undefined) | 48 | 0.5 | 0.6 | -3 | 6 | 37
COCCn1nnnc1CN(CCCN1CCOCC1)Cc1cc2c(C)ccc(C)c2[nH]c1=O | 4 | 1 | 1 | -1 | -3 | 2
CC1CCCCC1NC(=O)CSc1nnc(COc2ccccc2Cl)o1 (centres undefined) | -10 | 1.1 | 0.8 | -3 | 9 | 21
Cc1ccc(NC(=O)C2CCN(S(=O)(=O)c3cccc4cccnc34)CC2)nc1 | -46 | 1.5 | 0.3 | 3 | 32* | 68*
Cc1ccc(-c2nn(CC(=O)N(C)C)c(=O)c3ccccc23)cc1S(=O)(=O)N(C)C | 62* | 0.4 | 0.8 | -3 | 14 | 21
O=C(COc1ccc2c3c(c(=O)oc2c1)CCC3)c1ccc2c(c1)OCO2 | 82* | 0.2 | 0.4 | 9 | 14 | 58*
COc1ccc(C2=NN(C(=O)CSc3cn(C)c4ccccc34)C(c3ccc(OC)cc3)C2)cc1 (centres undefined) | 62* | 0.4 | 0.5 | -19 | 24 | 50*
Cc1ccc(C(=O)NCc2ccco2)cc1S(=O)(=O)Nc1cccc(Cl)c1 | 98* | 0 | 0.1 | -6 | 17 | 87*
Cc1ccc(-c2cn3c(=O)cc(C)[nH]c3n2)cc1 | 15 | 0.8 | 0.8 | -7 | -1 | 20
COCCn1nnnc1C(c1ccc(C)cc1)N1CCN(Cc2ccc3c(c2)OCO3)CC1 (centres undefined) | 51* | 0.5 | 0.5 | -8 | 1 | 48
O=C(c1cccc(S(=O)(=O)N2CCCCC2)c1)N1CCN(S(=O)(=O)c2ccc(F)cc2)CC1 | 41 | 0.6 | 0.6 | -6 | -1 | 35
CC(=O)c1c(C)[nH]c(C(=O)OC2CCCCC2=O)c1C (centres undefined) | 18 | 0.8 | 0.7 | 7 | 4 | 26
CCOc1ncccc1C(=O)OCC(=O)c1cc(C)n(Cc2ccco2)c1C | -127 | 2.3* | 0.2 | -2 | 8 | 80*
COc1ccccc1-c1nnc(NC(=O)c2ccc(S(=O)(=O)N(C)Cc3ccccc3)cc2)o1 | / | / | / | 17 | 7 | /
CCn1c(-c2cc(-c3ccc(OC(C)C)cc3)nc3ccccc23)n[nH]c1=S | 96* | 0 | 0.3 | 1 | 16 | 74*
COc1ccc(Cl)cc1NC(=O)c1nc2nc(C)cc(C(F)F)n2n1 | -263 | 3.6* | 1.2 | -3 | 14 | -18
SMILES | CYP2C9 inhib | CYP2C9 activ | CYP2C19 act | PostGolgi yeast | PostGolgi ctrl | CYP2C19 inhib
CCn1c(=O)n(CC(=O)N2CCN(c3ccccc3F)CC2)c(=O)c2ccccc21 | 25 | 0.8 | 0.9 | 2 | 3 | 13
O=C(Cc1ccccc1)Nc1c(C(=O)N2CCOCC2)cnn1-c1ccccc1 | -6 | 1.1 | 1.1 | -4 | 18 | -6
CC(=O)c1ccc(N=Cc2c(O)n(-c3cc(Cl)ccc3N3CCOCC3)c(=O)c3ccccc23)cc1 | 39 | 0.6 | 0.8 | 0 | 9 | 17
Cc1ccc(-c2cc(C(=O)N/N=C/c3c(C)nn(-c4ccccc4)c3C)[nH]n2)cc1 | 25 | 0.8 | 0.7 | -10 | 0 | 29
COc1ccc(C2SCC(C(=O)NCc3ccc(F)cc3)N2C(C)=O)cc1 (centres undefined) | 19 | 0.8 | 0.7 | 3 | -5 | 29
CCOC(=O)C1CCCN(Cc2ccccc2C)C1 (centres undefined) | 2 | 1 | 0.1 | -3 | -7 | 88*
COc1ccc(C(=O)/C=C/Nc2ccc([N+](=O)[O-])cc2C)cc1OC | 0 | 1 | 0.4 | 3 | 12 | 60*
CC(=O)Nc1ccc(S(=O)(=O)NC2(C(F)(F)F)NC(=O)N(C3CCCCC3)C2=O)cc1 (centres undefined) | 30 | 0.7 | 1.1 | -1 | 2 | -9
O=S(=O)(NC1CC1)c1ccc(S(=O)(=O)N2CCCC(c3nc(-c4cccnc4)no3)C2)cc1 (centres undefined) | 59* | 0.4 | 0.3 | 10 | -5 | 70*
O=Cc1ccc(OC(=O)C2CC(=O)N(c3ccc(F)cc3)C2)cc1 (centres undefined) | -1 | 1 | 1 | 6 | -3 | -5
CC(C)COc1ccc(-c2nn(-c3ccccc3)cc2C(=O)Nc2nccs2)cc1 | 37 | 0.6 | 0.8 | 21 | 4 | 16
O=C(CSc1nnnn1-c1ccccc1)N1CCN(C(=O)c2ccco2)CC1 | 65* | 0.4 | 0.5 | 2 | 11 | 45
CS(=O)(=O)c1ccc2nc(NC(=O)Oc3ccccc3)sc2c1 | 70* | 0.3 | 0.9 | 0 | 7 | 11
CN(CC(=O)N1CCc2ccccc2C1)S(=O)(=O)c1ccc2c(c1)c(=O)n(C)c(=O)n2C | 12 | 0.9 | 1.2 | 1 | -1 | -17
O=C(ON=C1CCN(S(=O)(=O)c2ccccc2)CC1)c1cccc(Cl)c1 | / | / | / | -5 | 1 | /
Cc1cc(C)n(Cc2ccc(NC(=O)c3nn(C)cc3[N+](=O)[O-])cc2)n1 | 32 | 0.7 | 0.8 | 22 | 4 | 24
Cc1nc2ccccc2c(=O)n1NCc1cccs1 | 21 | 0.8 | 0.3 | -2 | 22 | 75*
O=C(N/C(=N\O)c1ccccc1)Nc1ccc(Cl)cc1 | 56* | 0.4 | 0.4 | 4 | 1 | 64*
O=C(CN1CCN(c2ncc(C(F)(F)F)cc2Cl)CC1)N1CCN(c2ncc(C(F)(F)F)cc2Cl)CC1 | 82* | 0.2 | 0.4 | -4 | 30* | 62*
CCOC(=O)c1c(-c2cccs2)csc1NC(=O)CCCC(=O)O | 40 | 0.6 | 1 | -3 | 14 | 1
Cc1cc(C(=O)NCCCN2CC(C)CC(C)C2)n(-c2ccccc2)n1 (centres undefined) | -3 | 1 | 1.1 | -10 | 6 | -7
CN(C)c1ccnc(N(Cc2ccccc2)Cc2ccccc2)c1C#N | 95* | 0.1 | 0 | -9 | 20 | 96*
O=S(=O)(c1cccc(Cl)c1Cl)N1CCCCC1 | -170 | 2.7* | 0.2 | 17 | 3 | 83*
CCN(CC)c1ccc2c(Cl)cc(=O)oc2c1 | 16 | 0.8 | 0.8 | -5 | 30* | 21
O=C(CN1C(=O)CSC1=O)Nc1ccc(F)c(F)c1F | 11 | 0.9 | 0.9 | 4 | -8 | 10
O=C(NCCc1ccccc1)c1cccs1 | 5 | 1 | 0.5 | 14 | 3 | 53*
COC(=O)c1ccccc1NC(=O)c1ccc(-c2ccccc2F)o1 | -9 | 1.1 | 1.1 | -5 | 9 | -7
